An excerpt weighted towards active compounds, which were near 3.4% of everything screened.
FBW7 activator: FBW7 E3 ligase activators, primary screen, biochemical, AlphaScreen, human; F-box/WD repeat-containing protein 7 (Homo sapiens), Q969H0; AlphaScreen FBW7–phospho-cyclin E peptide binding, activator screen; normalized activity (activation), % at 26.1 µM; 0.13% of 650,000 active; AID 1259310, 2017; in the data active = normalized activity above about 1.9%;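 note: purified mutant Fbw7 with reduced substrate affinity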
MITF primary: MITF inhibitors, primary screen, biochemical, AlphaScreen, human. inhibition, % at 2.6 µM. AlphaScreen MITF homodimerization, bead proximity signal. 0.91% of 650,000 active. Microphthalmia-associated transcription factor (Homo sapiens), O75030; in the data active = inhibition above about 50%
Target sequence (O75030 whole entry, looked up): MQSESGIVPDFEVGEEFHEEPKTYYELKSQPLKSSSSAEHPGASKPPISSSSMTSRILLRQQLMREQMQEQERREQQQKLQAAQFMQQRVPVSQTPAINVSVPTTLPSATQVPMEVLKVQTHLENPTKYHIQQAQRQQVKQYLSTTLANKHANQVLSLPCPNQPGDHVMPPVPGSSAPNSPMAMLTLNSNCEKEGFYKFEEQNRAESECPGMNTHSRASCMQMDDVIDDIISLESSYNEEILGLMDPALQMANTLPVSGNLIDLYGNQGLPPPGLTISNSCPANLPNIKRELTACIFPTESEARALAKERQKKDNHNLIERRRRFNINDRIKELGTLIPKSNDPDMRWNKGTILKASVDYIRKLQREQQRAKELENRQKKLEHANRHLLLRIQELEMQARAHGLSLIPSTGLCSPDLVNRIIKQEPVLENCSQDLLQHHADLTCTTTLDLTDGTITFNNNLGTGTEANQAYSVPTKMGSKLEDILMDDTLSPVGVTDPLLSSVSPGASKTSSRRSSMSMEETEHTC
TEAD-YAP block: TEAD-YAP interaction inhibition, primary screen, TEAD-YAP interaction inhibitor project, luminescence, HEK-TIYL cells. TEAD-Gal4/YAP UAS-luciferase luminescence. inhibition, % at 9.12 µM. 1.4% of 640,000 active. AID 1259422, 2018; in the data active = inhibition above about 32%
GPR151 activ: activators of human GPR151, primary screen, cell-based, PathHunter beta-arrestin, luminescence; AID 1508602, 2020; G-protein coupled receptor 151 (Homo sapiens), Q8TDV0; 1% of 650,000 active; PathHunter beta-arrestin GPR151 cells; activation, % at 11.2 µM; in the data active = activation above about 4.9%
Of the large screens only hits and unclear results are named; the others gave an inactive call.

Cc1c(/C=C(\C#N)c2ccccn2)cc(C#N)n1C	none
Cc1nnc(SCC(=O)N2c3cc(C)c(C)cc3-c3c(ssc3=S)C2(C)C)s1	none
O=S(=O)(NCc1csc(-c2cccs2)n1)c1ccc(-c2ccccn2)s1	FBW7 activator 2.1
COCCCn1c(=NC(=O)C(C)C)c(C#N)cc2c(=O)n3ccccc3nc21	none
CC1(C)Cc2c(ccc3ccccc23)-c2nnc(-c3cccc(N)c3)n21	none
COc1cc(/C=C2/C(=N)N3N=C(C(C)C)SC3=NC2=O)ccc1OCCOc1ccccc1Cl	none
COC(=O)c1ccc(C2N(O)C3CCCCC3N2O)cc1 (centres undefined)	none
COC(=O)C1=CN(CC2CCCO2)C=C(C(=O)OC)C1c1cccc(Oc2ccccc2)c1 (centres undefined)	FBW7 activator 2.4
CCC(=O)Nc1ccc2nn(-c3ccccc3)nc2c1	TEAD-YAP block 37
CC(O)CC(=O)NNC(=S)Nc1ccc(Cl)c(Cl)c1 (centres undefined)	none
CCCCOc1ccc(-c2nn(-c3ccccc3)cc2/C=c2\sc3nc(=O)c(Cc4ccccc4)nn3c2=O)cc1C	MITF primary 75.9
Cc1ccc(/C=C2\SC(=S)N(CCCC(=O)OCCN(C)C)C2=O)cc1	TEAD-YAP block 93
O=C(c1ccc(-c2ccccc2)cc1)N1CCN(Cc2ccncc2)CC1	none
Clc1ccc(-n2ncc3c(N4CCCCCC4)ncnc32)cc1	TEAD-YAP block 90.5
CNC(=O)c1ccc(-c2ccsc2)nc1NCC1CC1	none
Cc1cc(C)c(C#N)c(SC/C=C/CSc2nc(C)cc(C)c2C#N)n1	none
CCCOc1ccc(CSc2n[nH]c(C)n2)cc1	TEAD-YAP block 81.8
CC(=O)N1CCN(c2ccc(NC(=O)COc3ccc(Br)cc3)cc2)CC1	none
CCOC(=O)C1=C(C)NC2=C(C(=O)CC(c3ccccc3)C2)C1c1ccc(Cl)cc1 (centres undefined)	none
CC(C)CC(=O)Nc1nc2ccc(S(=O)(=O)N3CCCCC3)cc2s1	TEAD-YAP block 52
COc1ccc(CC(=O)Nc2cc(-c3cn[nH]c3)ccn2)cc1	TEAD-YAP block 92
Nc1nc2cc3c(cc2s1)OCCO3	TEAD-YAP block 37
CC1CCCN(C2=NC(=O)/C(=C/c3ccc(O)cc3)S2)C1 (centres undefined)	TEAD-YAP block 49
Nc1ncc(-c2cccc3ncccc23)nc1NCc1ccccc1	TEAD-YAP block 48
CC1(C)CC(=O)C=C(NNC(=O)/C(=C/c2ccccc2)CCO)C1	FBW7 activator 1.9
CC(=O)Nc1cccc(NC(=O)CSc2ncnc3c2cnn3-c2ccc(F)cc2)c1	none
Cc1c(Cl)ccc2sc(N(CCCn3ccnc3)C(=O)c3ccco3)nc12	none
COc1cc(C(=O)Nc2ccccc2-c2nnn(CC(N)=O)n2)cc(OC)c1OC	none
CN(C(=O)C1CCOCC1)C(Cc1ccccc1)C1CCN(C(=O)c2cccs2)CC1 (centres undefined)	none
Cc1cccc(Nc2cc(N3CCCCC3)c3noc4c3c2C(=O)c2ccccc2-4)c1	MITF primary 51.9
CCOc1ccccc1C(=O)Nc1cc(C)nn1-c1nc2ccccc2[nH]1	TEAD-YAP block 54
Cc1ccc(NC2=NCC(=O)N2C2CCCC2)cc1	TEAD-YAP block 56
Cc1ccc(NC(=O)CSc2nnc(NC(=O)COc3ccc(Cl)cc3)s2)cc1	none
COc1cccc(-c2nc(-c3ccc(Cl)cc3)no2)c1	none
CNC(=O)CSc1nnc(COc2ccccc2OC)n1C	none
Fc1ccc(Br)cc1SCCc1ccncc1	none
Cc1oc(C)c2c(=O)ccc3c(c12)OC(N)=C(C#N)C3c1ccc(Br)cc1 (centres undefined)	none
NC(=O)c1ccc(-c2ccc(N3CCOCC3)nc2)s1	TEAD-YAP block 50
O=C(CNCc1cccnc1)Nc1ccccc1	none
COc1ccc(C(=O)N/C(=C/c2ccc([N+](=O)[O-])cc2)C(=O)Nc2cccc(F)c2)c(Cl)c1	none
C=CCNC(=S)NNC(=O)c1ccccc1OCCC	none
Cc1ccc(-c2noc(CCCCCN)n2)cc1	TEAD-YAP block 72.0
CC(=O)Nc1cccc(NC(=O)CSc2ccc(-c3nc4ccccc4[nH]3)cn2)c1	TEAD-YAP block 40
Cc1ccc(C(=O)Nc2ncc(Cc3cccc(Cl)c3)s2)cc1	none
CCN1CCN(c2c(Cl)cccc2NC(=O)c2cccc3ccccc23)CC1	TEAD-YAP block 35.3
CCN(CC)S(=O)(=O)c1ccc(N/N=C/c2ccccc2[N+](=O)[O-])nc1	none
COc1ccccc1C1C(C(=O)OC2CCCC2)=C(C)NC2=C1C(=O)CC(c1ccccc1)C2 (centres undefined)	FBW7 activator 2.6
N#C/C(=C\c1nn(CCO)c(N)c1C#N)c1ccco1	none
O=C1C2C3CCC(C3)C2C(=O)N1c1ccc(Oc2cccc3ccccc23)cc1 (centres undefined)	none
CN1C(=O)CC(c2cn(Cc3ccccc3)c3ccccc23)C1=O (centres undefined)	none
O=C(Cn1c2c(c3ccccc31)CCC2)Nc1nccs1	TEAD-YAP block 34.4
O=C(CSc1ccc2nnc(-c3ccncc3)n2n1)NCCc1ccccc1	FBW7 activator 2.0
COc1ccc(/C=C/C(=O)Nc2ccc(S(=O)(=O)N(C)Cc3ccccc3)cc2)cc1	TEAD-YAP block 43.3
COc1ccccc1-c1cnc2c(NC3CCC(O)CC3)nccn12 (centres undefined)	TEAD-YAP block 50
CC(C)CNS(=O)(=O)c1ccc(CCC(=O)N2CCN(c3ccc(F)cc3)CC2)cc1	TEAD-YAP block 40
COc1cc2nc(N(C)C)nc(N)c2cc1OC	TEAD-YAP block 61
CCCCc1ccc(-c2nc(Nc3cc(Oc4ccccc4)cc([N+](=O)[O-])c3)c3ccccc3n2)cc1	TEAD-YAP block 50
CC(=O)Nc1cccc(NC(=O)c2ccc([N+](=O)[O-])cc2Cl)c1	none
O=C(c1cc(Cc2ccccc2)no1)N1CCSCC1	none
NC(=O)c1c(NC(=O)CSc2nc(-c3ccccc3)cn2N)sc2c1CCC2	TEAD-YAP block 36
CCOc1ccc(-c2nc(CSCC(=O)O)c(C)o2)cc1	TEAD-YAP block 98
O=C(O)c1cccc(N/N=C/c2cccc3ccccc23)c1	none
CC(C)n1cnc2c(Nc3ccccc3)nc(-c3ccc(C(N)=O)cc3)nc21	TEAD-YAP block 44
O=C(Nc1cc(-c2ccccc2Oc2ccccc2F)ccn1)C1CCOC1 (centres undefined)	TEAD-YAP block 37
COc1cc(NC(=O)/C=C/c2ccco2)ccc1NC(=O)c1ccco1	none
COc1cc(CN2CCN(Cc3cnn(C)c3)CC2CCO)cc(OC)c1 (centres undefined)	none
CCOC(=O)c1c(NC(=S)NCc2ccccc2)sc2c1CCC(C(C)(C)C)C2 (centres undefined)	none
CN(Cc1ccccc1)S(=O)(=O)c1ccc(NC(=O)/C=C/c2ccc(F)cc2)cc1	none
COc1ccc(O)c(CN2CCN(Cc3ccccc3OC)CC2)c1	MITF primary 69
COc1ccc(OC)c(NC2=C(Cl)C(=O)c3ccccc3C2=O)c1	MITF primary 62

Assay outcomes from PubChem BioAssay.
